Hits are enriched below; roughly 4.9% of the tested compounds scored in any of these assays.
HSF-1 act = HSF-1 activators, primary screen, NIH3T3-HGL cells, MG132 stress, luminescence, single point; NIH3T3-HGL HSF-1 luciferase reporter, 8 h; 100% = twice DMSO control signal; activation, % at 9 µM; 300,000 compounds, 1.7% hits; AID 504408, 2011;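 active = mean replicate activation of at least 50% with a set share of replicates each reaching 50%; inconclusive = only one of those two conditions met; inactive = mean below 50% and too few replicates reaching it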
Platelet DG rel = inhibitors of platelet dense granule secretion, primary screen, cell-based, MLPCN, human platelets. human platelet-rich plasma, SFLLRN dense granule ATP release, luminescence. inhibition, %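 (compounds screened at 7.5 µM in platelet-rich plasma)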. 300,000 compounds, 0.22% hits. AID 1663, 2009;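 active = mean replicate score, as percent of positive control, at or above 50; inconclusive = mean below 50 but at least one replicate at or above 50; inactive = mean and every replicate below 50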
dFosB activator = activators of delta FosB homodimer, primary screen, biochemical, fluorescence polarization, TAMRA-CDK5 oligo, single point | purified delta FosB; percent of positive-control signal above neutral wells | 340,000 compounds, 0.99% hits | Protein FosB (Mus musculus), P13346 | activation, % at 25 µM;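 active = mean activation above about 17%, with every replicate also reaching it, limit read from the data, passing the limit was not always enough; inconclusive = only one of the two conditions met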
Target sequence (P13346 whole entry, looked up): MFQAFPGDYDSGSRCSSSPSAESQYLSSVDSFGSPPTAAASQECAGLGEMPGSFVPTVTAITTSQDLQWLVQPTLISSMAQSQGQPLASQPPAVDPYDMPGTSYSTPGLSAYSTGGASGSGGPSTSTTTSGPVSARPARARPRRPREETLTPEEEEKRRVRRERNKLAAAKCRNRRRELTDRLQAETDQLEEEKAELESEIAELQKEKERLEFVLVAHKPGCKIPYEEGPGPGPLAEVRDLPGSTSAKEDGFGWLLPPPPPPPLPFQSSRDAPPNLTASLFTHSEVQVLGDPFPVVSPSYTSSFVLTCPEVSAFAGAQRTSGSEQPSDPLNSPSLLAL
HSF1 inh = HSF1 inhibitors in luciferase reporter cells, primary screen, cell-based, NIH3T3, luminescence | 300,000 compounds, 0.77% hits | NIH3T3-HGL HSE-luciferase, MG132-induced, luminescence 8 h; stronger effect = lower value | activity change, negative = inhibition, % at 7.5 µM (by protocol) | AID 2098, 2009;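 active = more than half of replicate wells show activity change below -50%, luminescence cut by over half; inconclusive = some wells, but at most half, below -50%; inactive = no replicate well below -50%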;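 also: luciferase reports HSF-1 transcriptional activity via heat shock element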
HSP90 refold inh = HSP90 inhibitors, primary screen, cell lysate, luminescence | Rabbit reticulocyte lysate, luciferase refolding luminescence, 3 h | inhibition, % at 5.6 µM | 290,000 compounds, 0.91% hits | Heat shock protein HSP 90 (rabbit reticulocyte lysate; luciferase refolding);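 active = inhibition above the screen-wide mean plus 3 SD, computed separately per campaign, cut at about 16% in these data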;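 also: inhibitors lower the luminescence because luciferase stays unfolded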
MPTP block = mitochondrial permeability transition pore inhibitors, primary screen, biochemical, isolated mouse mitochondria, absorbance; Ca2+ swelling absorbance, 30 min; inhibition, % at 10 µM; 360,000 compounds, 1.4% hits;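 active = inhibition of 50% or more, scaled per plate between neutral and stimulator controls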
Hits are given with their value; - = inactive; ? = inconclusive; . = no result given.

SMILES	HSF-1 act	Platelet DG rel	dFosB activator	HSF1 inh	HSP90 refold inh	MPTP block
O=C1C=CC(=O)N1N(c1ccccc1)c1ccccc1	69.1	-	-	-	-	-
O=S(=O)(NCc1ccccc1)c1ccc(-c2cnc(C3CC3)o2)cc1	-	-	-	-	-	-
O=C(NC1CCSc2ccccc21)c1ccccc1Cl (stereo not drawn)	68	-	-	-	-	-
CCOC(=O)c1sc(NC(=O)CSc2nncs2)c(C(=O)OCC)c1C	56	-	-	-	-	-
CN(C)CCOC(=O)C1(c2ccccc2)CCCC1	-	66.3	-	-	-	-
O=C(N/N=C/c1ccccc1)c1ccc2c(c1)OCO2	-	-	-	-	16	-
CCOc1cc(C(c2c(C)[nH][nH]c2=O)c2c(C)[nH][nH]c2=O)ccc1OCc1ccc([N+](=O)[O-])cc1	129	-	-	-	-	-
COc1ccc(N2C(=O)c3ccccc3NC(=O)C2C(=O)Nc2ccc3c(c2)OCCO3)cc1 (stereo not drawn)	.	.	.	.	.	-
COc1ccc(Cn2nnnc2CN2CCc3ccccc3C2)cc1	-	-	-	-61	-	-
Cc1[nH]c(=S)c(C#N)c(C)c1Cc1ccccc1	-	-	.	-	-	-
COc1ccccc1OCCCCCc1c(C)n[nH]c1C	-	-	-	-	-	-
O=C(NCc1ccncc1)[C@@H]1CCCN1C(=O)[C@@H]1CCCN1C(=O)c1cccc2ccccc12	.	.	.	.	.	-
CCCCCc1c(C)nc(SCC(=O)O)[nH]c1=O	-	-	-	-	-	-
Cc1ccc(-c2cc(C(F)(F)F)c(C#N)c(SCC(=O)O)n2)cc1	58	-	-	-	-	-
N#CCc1nc2ccccc2c(=O)[nH]1	65	-	-	-	-	-
Cc1nc(N)nc(N)c1CCCc1ccc(Cl)c(Cl)c1	-	-	27	-	.	-
O=C1NC[C@H](CCCCN2CCN(Cc3ccccc3)C(=O)C2=O)N(CC2CCCCC2)C1=O	.	.	.	.	.	-
COc1ccc(NC(=O)N(C)[C@H]2C[C@H]3c4[nH]c5ccc(-c6ccc(OC)cc6)cc5c4CCN3C[C@H]2[C@H](C)O)cc1	.	.	.	.	.	-
CN1/C(=C/C(=O)c2nc(S(C)(=O)=O)ncc2Cl)C(C)(C)c2ccccc21	-	-	-	-92	-	-
Cc1ccc(NC(=O)CCCCCN2C(=O)c3ccccc3C2=O)nc1	54	-	-	-	-	-
NC(=O)C(C(=O)/C=C/c1ccc(Cl)cc1)=C1SCCS1	210	-	-	-	-	-
O=C(N/N=C/C(Cl)=C/c1ccccc1)c1ccco1	54	-	-	-	-	-
O=C(Nc1cnn(Cc2ccc(Cl)cc2Cl)c1)c1cc(-c2cccs2)on1	-	-	-	-	-	-
CC(C)c1ccc(NC2(C#N)C(=O)Nc3ccccc32)cc1 (stereo not drawn)	-	-	-	-61	-	-
COc1ccc(/C=C2\Sc3ccc(C(=O)NCCN4CCCCCC4)cc3N(C)C2=O)cc1	-	-	27	-	-	-
SMILES	HSF-1 act	Platelet DG rel	dFosB activator	HSF1 inh	HSP90 refold inh	MPTP block
COc1ccc(Br)cc1CN1CCN(Cc2c[nH]c3ccccc23)CC1	55.0	-	-	-	-	-
Cc1ccc(NC(=O)Nc2cnccn2)cc1	-	-	-	-	-	-
Cc1ccc(COc2ccc(Br)cc2/C=N/O)cc1	94	-	-	-	-	-
CCn1c(COc2ccccc2)nnc1SCc1ccc(C#N)cc1	56	-	-	-	-	-
Cc1cccc2cc(/C=N/Nc3ccc(C(=O)O)cc3)c(Cl)nc12	-	-	-	-	-	-
CCOc1cc(/C=N/NC(=O)CN2CCCCC2)ccc1OCc1ccc(Cl)cc1	58	-	-	-	-	-
O=C(OC1CCOC1=O)c1cc(S(=O)(=O)N2CCOCC2)c(Cl)cc1Cl (stereo not drawn)	.	.	-	.	.	-
CN(C)c1ccc(NC(=S)c2ccc3ccccc3n2)cc1	-	-	-	-	-	-
COc1ccc(C)cc1S(=O)(=O)n1cnc2ccccc21	-	-	-	-	-	-
CCOC(=O)C1CC(CN2C(=O)c3ccccc3C2=O)OC1=O (stereo not drawn)	.	.	-	.	.	-
CC(C)[C@H](NC(=O)[C@H](CCCN=C(N)N)NC(=O)NC(Cc1ccccc1)C(=O)O)C(=O)NC(C=O)CCCN=C(N)N (stereo partly drawn)	-	-	-	-	-	-
